# Measured values taken from the emibetuzumab library of Makowski et al. (2022).
# Some of the results follow. The hit rate among all sequences tested is not known here.
# B1: VH:VL chains; a variant is named by its letters at X, in order (parent)
# chain 1: QVQLVQSGAEVKKPGASVKVSCKASGYTFTDYXMHWVRQAPGQGLEWMGXVNPNXXXTTYNQKFEGRVTMTTDTSTSTAYMELRSLRSDDTAVYYCARXNXLDXWGQGTTVTVSS
# chain 2: DIQMTQSPSSLSASVGDRVTITCSVSSSVSSIYLHWYQQKPGKAPKLLIYSTSNLASGVPSRFSGSGSGTDFTLTISSLQPEDFATYYCQVYSGYPLTFGGGTKVEIK
# Variants of: B1
# Test: yeast display scFab, FACS + sequencing
# Details: with MET
# Method in brief: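 Round-3 sorted and input populations from a heavy-chain CDR mutant scFab yeast library were deep sequenced in two replicates. Sorting used FACS on cells labelled for 3 h at room temperature with 1 nM HGFR-Fc and anti-Myc in PBSB with 1% milk, keeping the top 50% antigen-positive cells. Any sequence seen in both antigen-positive samples was called a binder, while one seen only in the input was called a non-binder.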
row,Variant,antigen binding call
1,YRGGDYGA,no binding
2,YRGKDAGA,binds
3,YRGKDSGS,binds
4,YRGKDSGA,binds
5,VRGKGSSD,binds
6,VRKKGVSS,no binding
7,VRAGDDSD,no binding
8,VRRGDSSD,binds
9,VRGKGSSS,binds
10,VEGGGSSS,no binding
11,VAGTGSSD,no binding
12,VTGGDSSD,no binding
13,VTGTGSSD,no binding
14,VRTADDGA,no binding
15,VAATADVA,no binding
16,YGGRGYAV,no binding
17,YKGRGSLV,binds
18,YKKTGYWV,no binding
19,YKGRGYLV,binds
20,YKGEGYGV,no binding
21,YKEGAYAD,no binding
22,YKETGYAV,binds
23,YKGEGDLV,no binding
24,YKGRGYAV,binds

row,Variant,antigen binding call
1,DAARGDSA,no binding
2,AKGGGDVV,no binding
3,YAEEGVGY,no binding
4,YRARGFGA,no binding
5,YRARGVGA,binds
6,YRARGAGA,binds
7,YRARGAVA,binds
8,SEARSSSY,no binding
9,VEEEGAGV,no binding
10,DTTKSDGV,no binding
11,YRERSSVA,binds
12,YRARSAWA,binds
13,SEARSAWA,no binding
14,SEARSAVA,no binding
15,DRARTFVA,no binding
16,YRARSAVA,binds
17,YRARSSVA,binds
18,AEERASAF,no binding
19,VAGTGAVV,no binding
20,VAEKGDLS,no binding
21,VTTKSDLA,no binding
22,SAGKDDLA,no binding
23,DEGGTDVY,no binding
24,YRARGSVF,binds

row,Variant,antigen binding call
1,YRARGSLF,binds
2,YTARGVSF,no binding
3,FGAATDGV,no binding
4,DTREGDGA,no binding
5,FAGRDAVV,no binding
6,DGGKNAGD,no binding
7,FKRGSSSY,binds
8,DARGGSSY,no binding
9,VERGGDSY,no binding
10,YKRGSSSY,binds
11,FKRRDSVY,no binding
12,YKRGGSSY,binds
13,YKKESDSY,no binding
14,FKARDSSA,no binding
15,YERRDVLY,no binding
16,YRRGGDGA,binds
17,YRRGGVGA,binds
18,YREGGDGA,no binding
19,YRTEDVGA,no binding
20,YRRGSVGA,binds
21,YARRDVGA,no binding
22,YRKKSVGA,no binding
23,YEKGGDGA,no binding
24,AGGENDGD,no binding

row,Variant,antigen binding call
1,SGTKGYWD,no binding
2,DTKAAAGD,no binding
3,VEGGGDGV,no binding
4,YTGTSSSV,no binding
5,YRGRSSSV,binds
6,DAGGASSV,no binding
7,YRGRSASV,binds
8,ARGRSDAV,no binding
9,FARETFGV,no binding
10,VETEGDWY,no binding
11,YREEGDGV,no binding
12,YRRRGASV,binds
13,YRRRGVGV,binds
14,YRRRGSGV,binds
15,YARRGSGV,no binding
16,YGRRGFSV,no binding
17,YRRRGDGV,binds
18,VETRSDVA,no binding
19,VTGTSDLY,no binding
20,VTAGDDVY,no binding
21,DAGRGDGF,no binding
22,VATGGYAV,no binding
23,YRRRGAGV,binds
24,DATGGYAV,binds

row,Variant,antigen binding call
1,YRRRGFGV,binds
2,DAGGAAGV,no binding
3,DARRGAGV,binds
4,YKRRDFGV,no binding
5,YATGGYAV,no binding
6,DAAGAAGV,no binding
7,VTGTGAVV,no binding
8,VEGTNDVV,no binding
9,FKRKAAAA,no binding
10,YTRAGAAA,no binding
11,YKRGSAAA,binds
12,VKGRAAVA,no binding
13,VKRGSAAV,binds
14,YKRGGAAA,binds
15,AKRGSAAV,no binding
16,VTTKSAAV,no binding
17,VKRGSAAA,binds
18,YARADAAA,no binding
19,DKEGGAAA,no binding
20,DAGTGDGV,no binding
21,DEGRGDGV,no binding
22,VTGESAAV,no binding
23,DEARSDGA,no binding
24,YRRRGYSD,no binding

row,Variant,antigen binding call
1,FRRRGSSD,binds
2,FRREGSSD,no binding
3,FRTRGSSD,binds
4,YRRRGASD,binds
5,YRRRGSSD,binds
6,YAGTGDLV,no binding
7,YRTRSAGA,binds
8,YRTRSSGA,binds
9,DETRSAGA,no binding
10,VRTRSFGA,no binding
11,SGRGNDAV,no binding
12,YRRGGYAV,binds
13,DARGGAAV,no binding
14,YTRGADGV,no binding
15,ARRGAYGV,no binding
16,YRKGGAAV,binds
17,YRRGGAAV,binds
18,YARAGYAV,no binding
19,YRRGAAAV,binds
20,YRTRGYAV,no binding
21,AEGTSAVF,no binding
22,DAGGGDGA,no binding
23,AARADFGV,no binding
24,ATTKSDGA,no binding

row,Variant,antigen binding call
1,VATRGFWD,no binding
2,VRTRGSWD,binds
3,YRTRGSWD,binds
4,YRTRSSWD,binds
5,DATRSSWD,no binding
6,DRGKNDGD,no binding
7,DKEGGDGA,no binding
8,DREEGAGA,no binding
9,YRRRSAGA,binds
10,YRRRSAVA,binds
11,DREGDAVA,no binding
12,VTGGDDGA,no binding
13,VEGADAVA chain 1 G106S,no binding
14,AGGGNSGV,no binding
15,YKGRGSWS,binds
16,VKGRGSWS,binds
17,SKGRSSWS,no binding
18,VKGRASWS,no binding
19,VKGKSSWS,no binding
20,YKGGSDVY,binds
21,YKGGSAGY,binds
22,VKGTDAWY,no binding
23,YKGGSAWY,binds
24,YKGEDDVY,no binding

row,Variant,antigen binding call
1,YKGTDAWY,no binding
2,YEGGGDVY,no binding
3,VKGGAAVY,no binding
4,DEKEGDAA,no binding
5,YAGGAYLY,no binding
6,YEGGADVD,no binding
7,YRGGAAWD,binds
8,YRGGAAWY,binds
9,YRRRGFVD,binds
10,YRARGDLD,binds
11,YRRRGFGD,no binding
12,YRRRGSLD,binds
13,YRRRGSVD,binds
14,YTGTSDLD,no binding
15,DGARNSGV,no binding
16,FAGRAAWA,no binding
17,SETTDDVA,no binding
18,AGGGNDVY,no binding
19,YRRRGDVD,binds
20,YTERGDVD,no binding
21,YARRGSLD,binds
22,YRRRGAVD,binds
23,YRRRGYVD,no binding
24,YARADSLD,no binding

row,Variant,antigen binding call
1,DARRGSGD,no binding
2,YRRRSSVD,binds
3,SEGTGDWV,no binding
4,VEEEGDSA,no binding
5,VETEGDVA,no binding
6,YRREGSLD,binds
7,YRRRGSWD,binds
8,YRRRGDLD,binds
9,AEARSDGA,no binding
10,SRGRGAWY,binds
11,SEGRGAWY,binds
12,SEGRGDVY,no binding
13,AEGRGAVY,no binding
14,VETGNDGV,no binding
15,ATRGADAV,no binding
16,YRGRDFVD,no binding
17,YRGRGVVD,binds
18,YRGGGVVD,binds
19,YAGRGVVD,no binding
20,YREGDFVD,no binding
21,YAGTGVVD,no binding
22,YRGRGFVD,binds
